The results in this text go back to the supplement of paper PMC3545927.

The other results are listed elsewhere or left out. The true hit rate is not given.

The test concerns the target furin, P09958. Put plainly: furin cleavage Z-score vs untreated control; higher = more cleavage, active = 3.5 or more, inactive = 1 or less, 8 variable residues between constant flanks. The procedure, abridged:
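Furin cleavage was scored on 8-mer peptides joined to a cDNA oligonucleotide and bound to magnetic beads at the N-terminus. Digestion with purified furin (1:10 enzyme:substrate, 0.01 ml, 50 mM HEPES pH 7.5, CaCl2, NaCl) lasted 7.5, 15 or 30 min. Freed DNA was tagged with adapters by PCR, sequenced and counted; the cleavage Z-score is the lowess-adjusted log count versus furin-free reactions, scaled by median absolute deviation.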

furin, P09958, sequence (P09958 whole entry): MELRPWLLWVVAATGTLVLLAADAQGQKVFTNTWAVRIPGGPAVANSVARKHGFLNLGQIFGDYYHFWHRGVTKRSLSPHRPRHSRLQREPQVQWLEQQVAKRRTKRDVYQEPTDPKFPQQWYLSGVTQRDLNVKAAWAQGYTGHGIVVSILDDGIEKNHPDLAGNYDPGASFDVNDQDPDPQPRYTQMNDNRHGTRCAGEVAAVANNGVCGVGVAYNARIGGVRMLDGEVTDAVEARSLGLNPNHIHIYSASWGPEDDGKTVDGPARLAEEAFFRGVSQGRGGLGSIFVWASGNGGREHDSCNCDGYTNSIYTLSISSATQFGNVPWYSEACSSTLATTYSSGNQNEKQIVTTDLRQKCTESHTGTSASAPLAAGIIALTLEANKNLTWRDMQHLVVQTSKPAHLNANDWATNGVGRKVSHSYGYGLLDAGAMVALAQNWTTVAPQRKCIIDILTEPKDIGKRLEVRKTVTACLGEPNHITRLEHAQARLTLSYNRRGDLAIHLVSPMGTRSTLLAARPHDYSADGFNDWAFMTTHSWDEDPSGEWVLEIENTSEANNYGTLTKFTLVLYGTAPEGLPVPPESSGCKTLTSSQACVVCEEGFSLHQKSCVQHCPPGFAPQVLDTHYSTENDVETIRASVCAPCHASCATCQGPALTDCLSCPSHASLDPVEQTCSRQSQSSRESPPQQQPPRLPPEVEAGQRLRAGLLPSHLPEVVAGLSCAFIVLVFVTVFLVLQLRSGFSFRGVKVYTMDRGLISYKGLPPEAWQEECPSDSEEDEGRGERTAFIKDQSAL

On to CAEVPCHKPSAGNASASA [HC2374], for which the “furin cleavage Z-score” value was 0.115 (inactive) (7.5 min), 1 (15 min) and -0.202 (inactive) (30 min).
Take CADFMEECSQAGNASASA [HC1807]: the “furin cleavage Z-score” value by setting is: (7.5 min) 0.00727 (inactive); (15 min) -0.301 (inactive); (30 min) -1.48 (inactive).
On the same counts, the results for CAMCAVHPTLAGNASASA [HC599] are -1.6 (inactive), -0.0857 (inactive) and -0.861 (inactive).
On the same counts, the results for CAFYGKAIPLAGNASASA [HC848] are 0.497 (inactive), -0.506 (inactive) and -2.2 (inactive).
On the same counts, the results for CALWARMILMAGNASASA [HC1580] are -0.179 (inactive), -0.799 (inactive) and -1.16 (inactive).
As to CATWLKAKLMAGNASASA [HC1157], the “furin cleavage Z-score” value is, setting by setting: (7.5 min) 3.1; (15 min) 1.6; (30 min) 3.5 (active).
Turning to CANNARAARSAGNASASA [FS-1547], the “furin cleavage Z-score” value is 5.1 (active) (7.5 min), 5 (active) (15 min) and 5.02 (active) (30 min).
Consider CANILRKARSAGNASASA [FS-366], for which the “furin cleavage Z-score” value runs as follows: (7.5 min) 9.27 (active); (15 min) 9.75 (active); (30 min) 7.85 (active).
In the case of CATCGFADLMAGNASASA [HC224], the “furin cleavage Z-score” value reads like this: (7.5 min) -0.244 (inactive); (15 min) -0.821 (inactive); (30 min) -0.0608 (inactive).
On the same counts, the results for CATLLRAARSAGNASASA [FS-1659] are 4.67 (active), 4.38 (active) and 3.86 (active).
On to CATTPCSGQWAGNASASA [HC1922], for which the “furin cleavage Z-score” value by setting is: (7.5 min) -0.163 (inactive); (15 min) -0.899 (inactive); (30 min) -0.665 (inactive).
On the same counts, the results for CAVYTFYGMWAGNASASA [HC554] are -0.934 (inactive), -0.697 (inactive) and -0.425 (inactive).
On the same counts, the results for CASTPCSWHLAGNASASA [HC2528] are 1.37, 0.165 (inactive) and -0.0279 (inactive).
On the same counts, the results for CASTPCSAQLAGNASASA [HC2562] are -1.59 (inactive), 0.487 (inactive) and 0.259 (inactive).
Take CAEGEVPCHRAGNASASA [HC2456]: the “furin cleavage Z-score” value by setting is: (7.5 min) 1.8; (15 min) 1.4; (30 min) 0.687 (inactive).
On the same counts, the results for CAGLYHVTNDAGNASASA [HC260] are 0.615 (inactive), -1.34 (inactive) and -0.664 (inactive).
On the same counts, the results for CATLGFGAYMAGNASASA [HC791] are 0.163 (inactive), -1.28 (inactive) and 0.49 (inactive).
Taken in the same sequence, the figures for CARSRRPADTAGNASASA [FS-3210] were -0.916 (inactive), -0.606 (inactive) and -2.54 (inactive).
In the case of CASSSRDPRAAGNASASA [FS-1573], the “furin cleavage Z-score” value was -1.14 (inactive) (7.5 min), 0.526 (inactive) (15 min) and 1.07 (30 min).
As for CAQPARSVRLAGNASASA [FS-1389], the “furin cleavage Z-score” value was -0.0259 (inactive) (7.5 min), 0.85 (inactive) (15 min) and 0.452 (inactive) (30 min).
On the same counts, the results for CAKPAKSARSAGNASASA [FS-811] are -0.364 (inactive), -0.316 (inactive) and 0.253 (inactive).
Taken in the same sequence, the figures for CARVCRCARAAGNASASA [FS-3116] were 5.97 (active), 5.83 (active) and 6.08 (active).
On the same counts, the results for CARSRREASGAGNASASA [FS-2311] are 3.7 (active), 2.31 and 2.33.
For CAKSARSVRAAGNASASA [FS-1673], the “furin cleavage Z-score” value (7.5 min) is 6.74 (active), the “furin cleavage Z-score” value (15 min) was 6.73 (active) and the “furin cleavage Z-score” value (30 min) was 7 (active).
On the same counts, the results for CARARRDPRAAGNASASA [FS-2643] are 9.64 (active), 9.59 (active) and 9.18 (active).
Taken in the same sequence, the figures for CAVQPEKGGRAGNASASA [HC1444] were -2.15 (inactive), -2.12 (inactive) and -0.412 (inactive).
Taken in the same sequence, the figures for CADAMEECSQAGNASASA [HC1803] were -1.34 (inactive), 0.113 (inactive) and -0.929 (inactive).
As to CAVVCCSMLYAGNASASA [HC2065], the “furin cleavage Z-score” value (7.5 min) is -0.464 (inactive), the “furin cleavage Z-score” value (15 min) is -0.469 (inactive) and the “furin cleavage Z-score” value (30 min) is -1.46 (inactive).
